Rows were chosen to be rich in hits. Some 7.5% of all compounds tested hit in one or more screens of this group.
TSHR antagonist: blocks TSH signaling through the human TSH receptor | P16473 | TSHR-expressing cells, TSH-stimulated cAMP HTRF, 2 h; hits give low values | activity change, negative = inhibition, % at 11.5 µM | hit rate 0.2% among 330,000;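 active = activity change below a set negative limit, meaning inhibition stronger than a set level, cut at about -70% in these data; inconclusive = activity change between two set negative limits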
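Freshly harvested TSHR cells receive pin-tooled compound, then EC80 TSH at 4nM final. After 2 hours at 37 deg C, antibody in lysis buffer and cAMP-d2 are added; 30 minutes at ambient temperature precede the HTRF read.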
B2AR arrestin: agonists driving beta-arrestin recruitment to human beta2-adrenergic receptor | beta-arrestin recruitment to beta2AR, cell-based reporter | P07550 | Potency, µM (doses to about 46.1 µM), inactives show at the top dose activation, most hits filed as activators | AID 492947 | hit rate 0.02% among 330,000;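 also: potency is read from the fitted curve at half-maximal effect; 0% = DMSO controls and full agonism = EC100 isoproterenol or metaproterenol; nearly all actives have a fitted effect of over 65% in size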
ELG1 repair inh: inhibitors of ELG1-dependent DNA repair in HEK293T cells. Potency, µM (highest dose often 46.1 µM), for the others: at the highest dose activity change, negative = inhibition, hits mostly inhibitors. AID 504467. HEK293T ELG1-luciferase reporter, luminescence, 16 h; DNA damage induced by 5-fluorouridine. hit rate 2.3% among 330,000; also: potency is read from the fitted curve at half-maximal effect; nearly all actives have a fitted effect of over 55% in size
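Step one: seed 2,000 cells per well. Step two: pin-transfer compound or DMSO alongside 5-fluorouridine. Step three: incubate 16 hr, 37 °C, 5% CO2. Step four: add ONE-Glo, wait 30 min, read luminescence.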
VP16 counter: counter-screen for ROR gamma inhibitors: Gal4-VP16 reporter. Drosophila S2 Gal4-VP16 UAS-luciferase, luminescence, 20 h. Potency, µM (highest dose often 53.6 µM), inactives show top-dose activity, negative = inhibition, actives largely listed as inhibitors. hit rate 3.5% among 310,000. AID 2546;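 also: Gal4-VP16 expression switched on by copper sulfate through the metallothionein promoter; potency is read from the fitted curve at half-maximal effect; nearly all actives have a fitted effect of over 50% in size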
RORg inh: blocks mouse ROR gamma transcriptional activity; Drosophila S2 Gal4-RORgamma UAS-luciferase reporter, 20 h; hit rate 5.4% among 310,000; P51450; Potency, µM (top dose mostly 53.6 µM), inactives show at the top dose activity change, negative = inhibition, hits mostly inhibitors; also: potency is read from the fitted curve at half-maximal effect; nearly all actives have a fitted effect of over 60% in size
Target sequence (P51450 whole entry, looked up, the tested form may be a part): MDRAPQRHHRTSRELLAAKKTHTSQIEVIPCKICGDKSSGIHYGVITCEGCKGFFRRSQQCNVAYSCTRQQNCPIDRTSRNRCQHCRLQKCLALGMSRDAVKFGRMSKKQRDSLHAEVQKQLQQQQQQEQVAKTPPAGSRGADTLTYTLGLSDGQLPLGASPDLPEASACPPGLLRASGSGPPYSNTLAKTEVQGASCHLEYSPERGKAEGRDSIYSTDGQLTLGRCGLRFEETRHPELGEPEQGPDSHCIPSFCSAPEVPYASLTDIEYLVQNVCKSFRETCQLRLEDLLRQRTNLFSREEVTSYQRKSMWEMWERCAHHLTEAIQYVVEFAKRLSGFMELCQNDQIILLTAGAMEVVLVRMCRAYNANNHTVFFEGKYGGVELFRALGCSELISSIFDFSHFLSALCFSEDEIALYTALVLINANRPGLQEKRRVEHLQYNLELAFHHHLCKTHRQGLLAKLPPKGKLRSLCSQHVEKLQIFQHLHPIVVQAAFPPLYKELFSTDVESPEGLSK
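Stably transfected Drosophila Schneider cells are the test system, with ROR gamma fused to Gal4 and luciferase under UAS control; luminescence is read after 20 hr of 700 uM copper sulfate induction at ambient temperature.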
An asterisk follows results filed as active; ? = inconclusive; . = no result given; [ ] = another dose, or the depositor's remark. Unless noted, calls follow the shape of the dose curve; as a rule, active = well fitted curve in the direction sought with a large enough effect; inconclusive = small, poorly fitted or top-dose-only effect, or another doubt; inactive = no such curve, though single readings can be large; an effect the other way counts as inactive or inconclusive. Unless noted, % is scaled to controls: 0 for no effect and ±100 for the full control effect.

SMILES | TSHR antagonist | B2AR arrestin | ELG1 repair inh | VP16 counter | RORg inh
CC(C)(C)OC(=O)CNC(=O)c1[nH]cnc1C(=O)N[C@@H](CCCCNC(=O)OC(C)(C)C)C(=O)OC(C)(C)C | -1.1 | -0.4% | ? | ? | ?
O=C1[C@H]2[C@H]3[C@H](O)[C@H](O)C/C(=N/OCc4ccccc4)[C@@H]3CC[C@@H]2C(=O)N1c1cccc(Oc2ccccc2)c1 | . | . | . | -10.5%[10 µM] | -7.8%[10 µM]
COc1ccc(CCNC(=S)NNC(=O)c2c(Br)c(C)nn2C)cc1OC | -12.9 | -0.2% | 8.1% | -25.4% | ?
COc1cc([N+](=O)[O-])cc(/C=C2/SC(=S)N(Cc3ccccc3)C2=O)c1O | -44.7 | -0.6% | ? | 5.01µM* | ?
O=C(Nc1ccc(NC(=O)c2ccccc2F)cn1)c1ccco1 | 2.1 | -0.3% | ? | 12.6µM* | 14.1µM*
O=C(N/N=C/c1ccccn1)c1cc(-c2cccc3ccccc23)n[nH]1 | -15.9 | -0.7% | -26.1% | 12.7% | -36.9%
COc1c(Cl)ccc(Cl)c1C(=O)NC(=O)N1CCOCC1 | 3.2 | -0.2% | 20.8% | 3.9% | -12.5%
Cc1ccc(NC(=O)Nc2cccc3ccccc23)cc1 | 20.8 | -0.2% | 0.0% | 0.7% | -22.9%
CCOC(=O)Cn1nc(/C=C/c2ccccc2)ccc1=O | 21.6 | 0.1% | 17.9% | 14.1µM* | -86.0%
CC(C)(C)c1ccc(NC(=S)NCc2cccnc2)cc1 | 2.7 | -0.6% | ? | ? | ?
CCOC(=O)c1csc(N/N=C2\CCc3ccccc32)n1 | 3.4 | -1.1% | 8.9% | ? | 10µM*
CC(C)NC(=O)COc1coc(CN2CCN(c3ccccc3F)CC2)cc1=O | -124.3* | 0.3% | 0.0% | -5.8% | -5.7%
CC(=NC1CCCC1)c1c(C)[nH]n(-c2nc3ccccc3s2)c1=O | -5.0 | -0.1% | ? | ? | 3.55µM*
CC(C)c1cccc(C(C)C)c1NC(=S)Nc1cccc(Cl)c1 | -2.1 | -0.8% | 0.0% | 6.5% | ?
COc1ccc(CC(=O)n2[nH]c(=O)cc(C)c2=O)cc1OC | 12.0 | -0.2% | 3.8% | ? | 11.2µM*
CC1=NN(c2ccccc2)C(=O)C1N=Nc1ccc(C)cc1 (stereo unspecified) | 3.2 | 0.2% | 6.7% | 0.9% | 0.2%
CCNc1ccc(Br)cc(C(=O)/C=C/c2c(Cl)cccc2Cl)c1=O | -17.1 | 0.5% | ? | ? | 10µM*
CCCCCCOC(=O)c1cccnc1 | . | . | . | 2.0% | 7.0%[10 µM]
CCn1c(=O)c(C(=O)CN2CCN(S(=O)(=O)c3cc(C)ccc3C)CC2)c(N)n(Cc2ccccc2)c1=O | -9.3 | -0.3% | 6.51µM* | -5.5% | ?
COCCNC(=O)CN1C(=O)c2cccc3cccc1c23 | -127.0* | -2.0% | ? | 4.1% | -18.7%
O=C(Nc1cccc(C(F)(F)F)c1)C1CCN(S(=O)(=O)c2ccc(N3CCCC3=O)cc2)CC1 | -34.0 | 0.2% | -25.1% | 12.6µM* | ?
CC[C@@H](CO)Nc1nc(NCc2ccccc2)c2ncn(C(C)C)c2n1 | 6.5 | . | . | . | .
O=C(Nc1ccc(NC(=O)C2CC2)cn1)c1ccccc1 | 1.8 | 0.1% | ? | 0.1µM* | 12.6µM*
CC(C)C[C@H](NC(=O)[C@H](CCCCN)NC(=O)[C@H](CCCNC(=N)N)NC(=O)[C@H](C)NC(=O)[C@H](CO)NC(=O)[C@H](CCCCN)NC(=O)[C@H](CCCNC(=N)N)NC(=O)[C@H](C)NC(=O)CNC(=O)[C@@H](NC(=O)[C@H](Cc1ccccc1)NC(=O)CNC(=O)CNC(=O)[C@@H](N)Cc1ccccc1)[C@@H](C)O)C(=O)N[C@@H](C)C(=O)N[C@@H](CC(N)=O)C(=O)N[C@@H](CCC(N)=O)C(=O)O | . | . | . | -6.9% | 15.1%
CCOc1ccc(S(=O)(=O)NCc2ccncc2)cc1NC(=O)c1ccccc1 | -10.5 | 0.1% | 4.11µM* | . | .
SMILES | TSHR antagonist | B2AR arrestin | ELG1 repair inh | VP16 counter | RORg inh
S=C(NCC1CCCO1)N1CCN(c2nc(-c3ccc(Cl)cc3)cs2)CC1 (stereo unspecified) | -29.9 | 0.3% | 11.6µM* | ? | ?
CCOc1ccc(CCNC(=O)COC(=O)c2cccc(N(C)C)c2)cc1OCC | 9.1 | 0.3% | ? | . | .
COc1cccc(Nc2ncc3nc(-c4ccccc4)c(=O)n(C[C@H]4CCCO4)c3n2)c1 | . | . | . | -28.1% | 8.9%
CC(=O)NCc1ccc(-c2csc(NC(=O)CCc3nc4ccccc4c(=O)[nH]3)n2)s1 | -1.4 | 0.7% | 20.6µM* | . | .
O=C(Nc1ccc(Oc2cccc(C(F)(F)F)c2)nc1)c1ccco1 | -8.0 | 0.1% | 10.3µM* | -0.2% | ?
Cc1ccc(C2CC2c2n[nH]c(=S)n2-c2ccc(Cl)cc2)cc1 (stereo unspecified) | 4.2 | -0.9% | -1.4% | 10µM* | 2.82µM*
CCn1c(NC(=O)C2CCCCC2)nc2ccccc21 | 11.6 | ? | 4.9% | 0.891µM* | 0.355µM*
O=C(NCc1cccc(Cl)c1)C1CCN(S(=O)(=O)c2ccc(F)cc2)CC1 | 24.8 | 0.4% | -0.7% | -12.6% | 12.9%
CC(C)(C)NC(=O)NCCc1ccccc1 | -8.1 | -0.3% | ? | -22.1% | -35.7%
c1ccc2[nH]c(NCCCc3cnc[nH]3)nc2c1 | . | . | . | -12.8% | -16.4%
CC[C@@H](C)[C@@H](O)[C@H](C)C(=O)[C@H](C)/C=C(\C)C[C@H](C)[C@@H]1OC(=O)[C@H]1CC | . | . | . | 1.5% | 17.6%
CCCCn1c(N)c(N(Cc2ccccc2OC)C(=O)CSCC(=O)Nc2cccc(C)c2)c(=O)[nH]c1=O | 13.6 | 0.2% | 1.5% | 2.6% | -14.3%
CCOc1ccc(C(=O)Nc2cccc(C(=O)O)c2)cc1Cl | 3.1 | 0.3% | ? | ? | 6.31µM*
O=C(c1ccc2c(=O)n(-c3ccccc3)c(=S)[nH]c2c1)N1CCCCC1 | -15.5 | -0.5% | 3.26µM* | 3.16µM* | 8.91µM*
CCOC(=O)Cc1csc(NC(=S)NC(=O)CC(C)C)n1 | 0.4 | -1.0% | ? | ? | 11.2µM*
COc1ccc(C2CC(c3cccs3)=NN2C(=O)CCl)cc1OC (stereo unspecified) | 1.0 | -0.2% | ? | ? | ?
O=C(NC(=S)Nc1ccccc1)C1CCCCC1 | 5.9 | 0.0% | 2.4% | 3.98µM* | 2.82µM*
c1ccc(C2CSc3ccccc3N2)cc1 (stereo unspecified) | 4.0 | -1.5% | ? | -2.8% | -10.7%
Cc1cc(C)c2c(-c3ccc(-c4ccc(C(F)(F)F)cc4)cc3)cc(=O)oc2c1 | . | . | . | -6.3% | 30.8%
O=C(Cn1nnc(-c2ccccc2Cl)n1)Nc1cccc(S(=O)(=O)N2CCCC2)c1 | -14.4 | -0.7% | 23.1µM* | . | .

Source: PubChem
